From PubChem BioAssay (EPA / NIEHS)
Inconclusive results are not listed. Active and inactive are the calls of the source. The calls were made as follows, unless noted: active = hit-call score of the fitted dose curve at least 0.9, where 1 is the maximum; inconclusive = response in the unintended direction; inactive = score below 0.9.

Key:
[1] = test system: Thyroperoxidase (TPO), gene 54314; assay: CCTE_Simmons_AUR_rTPO: CCTE's Amplex UltraRed Assay for Thyroperoxidase (TPO) Inhibition, Simmons Lab (AID 2283662);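 as to AC50: potency for loss of signal meaning inhibition of peroxidase activity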
How it was run: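 Endpoint is decreased Amplex UltraRed fluorescence after a 30-min, 37C reaction of rat thyroid microsomes with 300 uM H2O2. Eight test concentrations (5 nM–87.5 uM final) in 0.5% DMSO, three biological replicates each.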

[2] = CCTE_Simmons_CellTiterGLO_HEK293T: Viability Assessment in CCTE's Assays for Thyroperoxidase (TPO) Inhibition, Simmons Lab (AID 2283665);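 as to AC50: cells exposed to compound for 24 h before readout; actives reduce ATP signal below DMSO vehicle meaning cytotoxicity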
How it was run: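 HEK293T, 10 000 cells/well, DMEM + 1% FBS; 8-pt titration 5 nM–87.5 uM [final], 0.5% DMSO; 24 hr, 37C, 5% CO2; CellTiter-Glo luminescence; n=3 biological replicates.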

[3] = molecular target: Luciferin 4-monooxygenase (Photinus pyralis) (UniProt P08659); assay: CCTE_Simmons_QuantiLum_inhib_2: CCTE's Firefly Luciferase Inhibition Assay, Simmons Lab (AID 2283767);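 as to AC50: potency for inhibitors that lower luciferase luminescence relative to DMSO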
How it was run: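 Luminescence loss relative to DMSO vehicle defines inhibition; detection reagent containing 150 uM D-luciferin and 147 uM dATP (final, pH 7.8) is injected immediately before each read. Enzyme is preincubated with an 8-point titration (5 nM–87.5 uM final) for 30 min at 37C.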

[4] = molecular target: Cellular tumor antigen p53 (Homo sapiens) (UniProt P04637); assay: TOX21_p53_BLA_p4_ratio: Tox21 HCT-116 p53 Agonism Beta-lactamase Assay, Ratio, Phase 4 (AID 2283601)
How it was run: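 HCT-116 p53 beta-lactamase reporter cells (4000/well) preincubated 5 h, then compound (217-fold dilution of DMSO stock) for 16 h at 37C. CCF4-AM substrate added 2 h at room temperature; 460/530 nm emission ratio fitted upward versus DMSO.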

[5] = CCTE_Harrill_HTTr_Viability_MCF7: CCTE's 6-hour Cell Viability Assessment for the High-Throughput Transcriptomics (HTTr) Platform, in MCF-7 cells cultured in DMEM + 10% fetal bovine serum, Harrill Lab (AID 2284010; active = hit-call score of the fitted dose curve at least 0.9, where 1 is the maximum; inactive = score below 0.9)
How it was run: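 Cells were dosed with chemicals in an eight-point dilution series, imaged 6 hours later for propidium iodide uptake, and the endpoint was analyzed by bidirectional fitting against DMSO as negative control.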

[6] = CCTE_Harrill_HTTr_Apoptosis_MCF7: CCTE's 6-hour Apoptosis Assessment for the High-Throughput Transcriptomics (HTTr) Platform, in MCF-7 cells cultured in DMEM + 10% fetal bovine serum, Harrill Lab (AID 2284011; active = hit-call score of the fitted dose curve at least 0.9, where 1 is the maximum; inactive = score below 0.9)
How it was run: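 Cells are dosed with test chemicals at eight concentrations and imaged 6 hours later for caspase-3/7 activity using a green fluorogenic detection reagent. Activity is fitted in both directions against DMSO controls.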

[7] = CCTE_Harrill_HTTr_CellCount_MCF7: CCTE's Cell Proliferation Assessment for the High-Throughput Transcriptomics (HTTr) Platform, Harrill Lab (AID 2284012);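 also: count of Hoechst-stained nuclei per well by high-content imaging in MCF-7 cells; cells exposed to compound for six hours; intended direction is loss of nuclei count meaning fewer cells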
How it was run: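 Chemicals in eight-point dilution series are added to MCF-7 cells for six hours, nuclei are stained with Hoechst and imaged, and per-well nuclei counts are fitted in both directions relative to DMSO controls.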

[8] = molecular target: Thyroid hormone receptor alpha (Rattus norvegicus) + Thyroid hormone receptor beta (Rattus norvegicus) (UniProt P18113+P63059); assay: TOX21_TR_LUC_GH3_Antagonist_Followup: Tox21 GH3 Thyroid Hormone Receptor Antagonism Luciferase Follow-Up Assay (AID 2283942)
How it was run: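 Antagonist mode: GH3 cells seeded 1,500/well, compounds at 15 concentrations (92 uM to 5nM final) plus T3 at 1.0 nM final, 24 h at 37C. Luciferase read with ONE-Glo after 30 min at room temperature.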

[9] = molecular target: THRA (gene 7067) (UniProt P10827); assay: TOX21_TRA_COA_Antagonist_Followup_ratio: Tox21 Thyroid Hormone Receptor alpha Antagonism through Coactivator Recruitment Follow-Up Assay, Ratio (AID 2283953)
How it was run: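 520:495 nm emission ratio (excitation 340 nm) reports fluorescein-SRC-2 peptide recruitment to GST-TRα LBD by TR-FRET with Tb anti-GST antibody. Values were normalized to DMSO (0%) and T3 control wells (100%); loss of signal indicated antagonism.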

[10] = molecular target: THRB (gene 7068) (UniProt P10828); assay: TOX21_TRB_BLA_Antagonist_Followup_ratio: Tox21 Thyroid Hormone Receptor beta Antagonism Beta-lactamase (BLA) Follow-Up Assay, Ratio (AID 2283958)
How it was run: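 HEK293T TRb-bla (GAL4 DBD + hTRβ LBD), 2% cs-FBS phenol red-free DMEM, 5 h attach; cpds 11-pt triplicate, 18 h 37C; CCF4-AM 2 h RT; 460/530 ratio vs DMSO; CellTiter-Glo viability same wells.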

[11] = TOX21_TRB_BLA_Antagonist_Followup_viability: Viability Assessment in the Tox21 Thyroid Hormone Receptor beta Antagonism Beta-lactamase (BLA) Follow-Up Assay (AID 2283961)
How it was run: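 Cytotoxicity is measured in parallel with the antagonist-mode TRβ beta-lactamase screen, using ATP-coupled luciferase luminescence. Engineered HEK293T cells are treated for 18 h with 11-point compound series in triplicate.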

[12] = molecular target: THRB (gene 7068) (UniProt P10828); assay: TOX21_TRB_COA_Antagonist_Followup_ratio: Tox21 Thyroid Hormone Receptor beta Antagonism through Coactivator Recruitment Follow-Up Assay, Ratio (AID 2283967)
How it was run: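 Cell-free TR-FRET: GST-TRb LBD (5.0 nM) with fluorescein-SRC-2 peptide (200 nM) and Tb anti-GST antibody (2 nM), 0.10% BSA. 520:495 nm emission ratio normalized to DMSO (0%) and T3 (100%).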

[13] = TOX21_TR_RXR_BLA_Antagonist_Followup_viability: Viability Assessment in the Tox21 Thyroid Hormone Receptor beta Retinoid X Receptor alpha (RXRa) Antagonism Beta-lactamase (BLA) Follow-Up Assay (AID 2283979)
How it was run: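 RXRa-bla HEK293T cells (2,500/well, phenol red-free DMEM, 2% charcoal-stripped FBS) were attached 5 h, then exposed to compounds at 11 concentrations in triplicate for 16 h at 37C. Viability measured by CellTiter-Glo ATP luminescence, bidirectional fitting versus DMSO.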

[14] = molecular target: PGR (gene 5241) (UniProt P06401); assay: TOX21_PR_BLA_Followup_Antagonist_ratio: Tox21 HEK293 Progesterone Receptor (PR) Antagonism Beta-lactamase Follow-Up Assay, Ratio (AID 2283934)
How it was run: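 HEK293T PR-UAS-bla, 2% CS-FBS; 6 hr plating, then cpd + R5020 (1 nM final), 16 hr 37C/5% CO2. B/G FRET substrate 2 h RT. Ratio ch2/ch1 vs DMSO; CellTiter-Glo viability multiplexed, autofluorescence checked.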

[15] = TOX21_PR_BLA_Followup_Agonist_viability: Viability Assessment in the Tox21 HEK293 Progesterone Receptor (PR) Agonism Beta-lactamase Follow-Up Assay (AID 2283935);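 also: signal loss means lower viability so actives are cytotoxic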
How it was run: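 HEK293T PR-UAS-bla, 3,000 cells/well, 2% CS-FBS; 6 hr pre-incubation; cpd in DMSO, 16 hr 37C; LiveBLAzer 2 hr RT, then CellTiter-Glo 30 min RT, luminescence. Decrease = lost viability.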

[16] = TOX21_PR_BLA_Followup_Antagonist_viability: Viability Assessment in the Tox21 HEK293 Progesterone Receptor (PR) Antagonism Beta-lactamase Follow-Up Assay (AID 2283936);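 also: hits lower the luminescence signal meaning cytotoxicity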
How it was run: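 PR-UAS-bla HEK293T cells (3,000/well, 2% charcoal-stripped FBS) given compound plus R5020 agonist, 16 h at 37C. CellTiter-Glo added after bla read, 30 min at room temperature; luminescence loss indicates cytotoxicity.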

[17] = molecular target: PGR (gene 5241) (UniProt P06401); assay: TOX21_PR_LUC_Followup_Antagonist: Tox21 HEK293 Progesterone Receptor (PR) Antagonism Luciferase Follow-Up Assay (AID 2283938);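 also: curve fitted upward as signal gain over DMSO baseline despite antagonist label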
How it was run: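 A follow-up to the PR bla screen using HEK293-PR-A-luc cells, multiplexed with cell viability to flag cytotoxicity. Reporter luminescence after 16 h compound exposure was analysed relative to DMSO.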

[18] = TOX21_PR_LUC_Followup_Antagonist_viability: Viability Assessment in the Tox21 HEK293 Progesterone Receptor (PR) Antagonism Luciferase Follow-Up Assay (AID 2283940)
How it was run: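 Multiplexed viability counter-screen: after 5 days in charcoal-stripped-FBS medium, HEK293-PR-A-luc cells are plated, pinned with DMSO-dissolved compounds for 16 h at 37C, and ATP content is quantified luminescently via CellTiter-Glo.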

[19] = TOX21_PR_LUC_Followup_Agonist_viability: Viability Assessment in the Tox21 HEK293 Progesterone Receptor (PR) Agonism Luciferase Follow-Up Assay (AID 2283941);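 also: loss of signal means cytotoxicity so actives lower viability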
How it was run: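 Cells were kept 5 days in charcoal-stripped serum medium before plating HEK293-PR-A-luc at 3,000 cells/well. After 5 h they received DMSO-dissolved compound and incubated 16 h at 37C. Viability was taken from CellTiter-Glo ATP luminescence.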

[20] = molecular target: Nucleoli Translocation, AR (gene 367) (UniProt P10275); assay: UPITT_HCI_U2OS_AR_TIF2_Nucleoli_Antagonist: University of Pittsburgh U2OS Androgen Receptor-Transcriptional Intermediary Factor 2 (AR-TIF2) Antagonism High Content Imaging Assay for Nucleoli Translocation (AID 2283997)
How it was run: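 U2OS cells co-expressing red-fluorescent-tagged human AR and green-fluorescent-tagged TIF2, imaged by high-content microscopy for nucleolar red fluorescence. Antagonist mode against DHT; primary screen at 20 uM final (0.2% DMSO).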

[21] = molecular target: Ratio of Nucleoli Translocation and Cytoplasm, AR (gene 367) (UniProt P10275); assay: UPITT_HCI_U2OS_AR_TIF2_Nucleoli_Cytoplasm_Ratio_Antagonist: University of Pittsburgh U2OS Androgen Receptor-Transcriptional Intermediary Factor 2 (AR-TIF2) Antagonism High Content Imaging Assay for Ratio of Nucleoli Translocation and Cytoplasm (AID 2283999);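 also: antagonists lower the DHT-driven ratio of nucleolar to cytoplasmic red signal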
How it was run: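 Human osteosarcoma U2OS line, AR fused to RFP, coactivator TIF2 fused to GFP. Cpds 20 uM final, 0.2% DMSO (screen); 0.195–50 uM final, 0.5% DMSO (CRC). Endpoint: nucleoli/cytoplasm red signal ratio, DHT as baseline, loss-of-signal antagonist mode.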

[22] = molecular target: Ratio of Nucleoli Translocation and Cytoplasm, AR (gene 367) (UniProt P10275); assay: UPITT_HCI_U2OS_AR_TIF2_Nucleoli_Cytoplasm_Ratio_Agonist: University of Pittsburgh U2OS Androgen Receptor-Transcriptional Intermediary Factor 2 (AR-TIF2) Agonism High Content Imaging Assay for Ratio of Nucleoli Translocation and Cytoplasm (AID 2284000);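 also: hits raise the red nucleolar to cytoplasm ratio above vehicle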
How it was run: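 U2OS cells expressing RFP-tagged human AR and GFP-tagged TIF2; high-content imaging ratio of nucleolar to cytoplasmic red fluorescence, fitted as gain of signal vs DMSO. Single point at 20 uM final (0.2% DMSO); concentration-response 0.195-50 uM final (0.5% DMSO).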

[23] = molecular target: PGR (gene 5241) (UniProt P06401); assay: TOX21_PR_BLA_Followup_Agonist_ratio: Tox21 HEK293 Progesterone Receptor (PR) Agonism Beta-lactamase Follow-Up Assay, Ratio (AID 2283933)
How it was run: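 HEK293T PR-UAS-bla, 2% CS-FBS; 6 hr preincubation, cpd/DMSO pinned, 16 hr 37C/5% CO2; LiveBLAzer B/G 2 hr RT; FRET ch2/ch1 ratio, agonist direction vs DMSO. Viability by CellTiter-Glo in same wells.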

[24] = molecular target: PGR (gene 5241) (UniProt P06401); assay: TOX21_PR_LUC_Followup_Agonist: Tox21 HEK293 Progesterone Receptor (PR) Agonism Luciferase Follow-Up Assay (AID 2283937; active = hit-call score of the fitted dose curve at least 0.9, where 1 is the maximum; inactive = score below 0.9)
How it was run: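 Cells: HEK293-PR-A-luc, 3,000/well, 10% charcoal-stripped FBS assay medium. Compound added after 5 h; 16 h, 37C, 0% CO2. ONE-Glo luciferase, luminescence. Positive fit vs DMSO.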

Measured: AC50

Sequence of Cellular tumor antigen p53 (Homo sapiens) (P04637 whole entry, looked up): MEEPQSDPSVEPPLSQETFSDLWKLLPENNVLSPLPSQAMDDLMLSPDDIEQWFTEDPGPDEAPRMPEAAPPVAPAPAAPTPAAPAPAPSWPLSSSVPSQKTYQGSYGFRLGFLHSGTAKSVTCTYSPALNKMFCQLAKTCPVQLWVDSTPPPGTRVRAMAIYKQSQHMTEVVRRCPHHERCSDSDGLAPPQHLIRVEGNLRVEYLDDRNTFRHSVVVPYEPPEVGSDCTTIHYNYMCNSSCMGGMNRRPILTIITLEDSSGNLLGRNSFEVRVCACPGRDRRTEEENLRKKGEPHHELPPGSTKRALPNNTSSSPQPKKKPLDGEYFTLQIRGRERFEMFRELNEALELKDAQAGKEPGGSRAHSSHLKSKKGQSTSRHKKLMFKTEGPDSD
Sequence of Luciferin 4-monooxygenase (Photinus pyralis) (P08659 whole entry, looked up): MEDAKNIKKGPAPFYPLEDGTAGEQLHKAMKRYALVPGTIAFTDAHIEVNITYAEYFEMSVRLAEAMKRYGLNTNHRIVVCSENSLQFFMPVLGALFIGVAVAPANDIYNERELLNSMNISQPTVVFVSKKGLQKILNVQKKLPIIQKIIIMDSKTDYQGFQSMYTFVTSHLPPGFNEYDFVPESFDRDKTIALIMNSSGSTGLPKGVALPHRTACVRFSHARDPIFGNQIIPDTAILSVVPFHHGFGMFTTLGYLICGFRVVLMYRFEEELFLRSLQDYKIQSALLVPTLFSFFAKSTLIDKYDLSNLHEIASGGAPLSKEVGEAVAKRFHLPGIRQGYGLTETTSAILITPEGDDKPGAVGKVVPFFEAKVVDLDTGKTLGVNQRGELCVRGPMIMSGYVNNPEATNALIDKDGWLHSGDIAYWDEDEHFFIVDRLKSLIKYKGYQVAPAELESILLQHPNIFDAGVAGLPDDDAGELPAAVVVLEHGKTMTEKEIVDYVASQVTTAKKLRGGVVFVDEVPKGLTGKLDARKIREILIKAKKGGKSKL
Sequence of PGR (gene 5241) (P06401 whole entry, looked up): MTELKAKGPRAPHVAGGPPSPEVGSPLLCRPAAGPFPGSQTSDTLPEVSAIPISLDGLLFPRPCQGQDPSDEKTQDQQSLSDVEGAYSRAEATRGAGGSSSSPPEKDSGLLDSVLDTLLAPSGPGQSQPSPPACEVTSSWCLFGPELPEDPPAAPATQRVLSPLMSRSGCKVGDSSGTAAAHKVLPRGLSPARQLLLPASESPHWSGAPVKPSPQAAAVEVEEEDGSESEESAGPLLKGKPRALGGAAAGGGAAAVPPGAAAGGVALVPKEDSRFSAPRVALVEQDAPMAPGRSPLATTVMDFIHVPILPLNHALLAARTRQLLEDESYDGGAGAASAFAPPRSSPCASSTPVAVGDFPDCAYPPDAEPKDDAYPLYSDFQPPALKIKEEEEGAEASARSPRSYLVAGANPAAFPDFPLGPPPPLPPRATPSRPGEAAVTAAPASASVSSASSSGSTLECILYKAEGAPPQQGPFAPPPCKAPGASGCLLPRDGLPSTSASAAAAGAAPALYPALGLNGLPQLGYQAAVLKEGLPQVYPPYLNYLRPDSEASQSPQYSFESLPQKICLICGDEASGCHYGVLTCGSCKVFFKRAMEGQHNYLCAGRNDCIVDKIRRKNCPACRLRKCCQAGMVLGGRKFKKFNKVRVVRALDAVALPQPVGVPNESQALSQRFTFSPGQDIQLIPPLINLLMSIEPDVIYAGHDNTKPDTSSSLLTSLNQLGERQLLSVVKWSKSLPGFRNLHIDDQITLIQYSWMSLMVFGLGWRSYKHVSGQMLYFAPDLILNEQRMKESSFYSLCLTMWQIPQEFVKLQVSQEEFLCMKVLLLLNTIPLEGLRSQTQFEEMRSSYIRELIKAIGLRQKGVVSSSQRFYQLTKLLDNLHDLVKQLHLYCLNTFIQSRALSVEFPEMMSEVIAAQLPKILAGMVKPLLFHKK
Sequence of THRB (gene 7068) (P10828 whole entry, looked up, the tested form may be a part): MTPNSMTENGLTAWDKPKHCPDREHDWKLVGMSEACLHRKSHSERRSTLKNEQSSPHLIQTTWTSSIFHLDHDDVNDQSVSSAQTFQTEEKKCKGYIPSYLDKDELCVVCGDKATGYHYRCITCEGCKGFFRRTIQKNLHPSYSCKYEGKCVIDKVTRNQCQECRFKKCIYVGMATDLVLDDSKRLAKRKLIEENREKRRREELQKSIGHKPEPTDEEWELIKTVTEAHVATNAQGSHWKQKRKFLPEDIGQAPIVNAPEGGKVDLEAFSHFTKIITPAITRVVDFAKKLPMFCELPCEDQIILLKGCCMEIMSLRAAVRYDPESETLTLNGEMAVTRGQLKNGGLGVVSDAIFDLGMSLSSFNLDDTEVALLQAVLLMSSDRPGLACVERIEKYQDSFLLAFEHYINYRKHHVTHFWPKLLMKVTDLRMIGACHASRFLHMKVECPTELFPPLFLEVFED
Sequence of THRA (gene 7067) (P10827 whole entry, looked up, the tested form may be a part): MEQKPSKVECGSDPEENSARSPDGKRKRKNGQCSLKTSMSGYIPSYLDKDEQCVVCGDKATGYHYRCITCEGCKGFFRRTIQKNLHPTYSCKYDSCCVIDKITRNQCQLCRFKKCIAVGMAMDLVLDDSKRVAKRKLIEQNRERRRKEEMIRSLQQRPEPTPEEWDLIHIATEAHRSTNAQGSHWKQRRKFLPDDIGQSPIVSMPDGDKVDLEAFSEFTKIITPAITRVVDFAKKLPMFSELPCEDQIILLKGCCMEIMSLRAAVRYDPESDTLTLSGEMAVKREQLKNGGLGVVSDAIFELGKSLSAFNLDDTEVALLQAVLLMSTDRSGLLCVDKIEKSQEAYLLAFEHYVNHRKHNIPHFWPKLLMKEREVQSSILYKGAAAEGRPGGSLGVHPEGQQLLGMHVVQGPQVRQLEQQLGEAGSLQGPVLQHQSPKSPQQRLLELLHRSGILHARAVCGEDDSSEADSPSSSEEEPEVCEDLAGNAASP
Sequence of Ratio of Nucleoli Translocation and Cytoplasm, AR (gene 367) (P10275 whole entry, looked up, the tested form may be a part): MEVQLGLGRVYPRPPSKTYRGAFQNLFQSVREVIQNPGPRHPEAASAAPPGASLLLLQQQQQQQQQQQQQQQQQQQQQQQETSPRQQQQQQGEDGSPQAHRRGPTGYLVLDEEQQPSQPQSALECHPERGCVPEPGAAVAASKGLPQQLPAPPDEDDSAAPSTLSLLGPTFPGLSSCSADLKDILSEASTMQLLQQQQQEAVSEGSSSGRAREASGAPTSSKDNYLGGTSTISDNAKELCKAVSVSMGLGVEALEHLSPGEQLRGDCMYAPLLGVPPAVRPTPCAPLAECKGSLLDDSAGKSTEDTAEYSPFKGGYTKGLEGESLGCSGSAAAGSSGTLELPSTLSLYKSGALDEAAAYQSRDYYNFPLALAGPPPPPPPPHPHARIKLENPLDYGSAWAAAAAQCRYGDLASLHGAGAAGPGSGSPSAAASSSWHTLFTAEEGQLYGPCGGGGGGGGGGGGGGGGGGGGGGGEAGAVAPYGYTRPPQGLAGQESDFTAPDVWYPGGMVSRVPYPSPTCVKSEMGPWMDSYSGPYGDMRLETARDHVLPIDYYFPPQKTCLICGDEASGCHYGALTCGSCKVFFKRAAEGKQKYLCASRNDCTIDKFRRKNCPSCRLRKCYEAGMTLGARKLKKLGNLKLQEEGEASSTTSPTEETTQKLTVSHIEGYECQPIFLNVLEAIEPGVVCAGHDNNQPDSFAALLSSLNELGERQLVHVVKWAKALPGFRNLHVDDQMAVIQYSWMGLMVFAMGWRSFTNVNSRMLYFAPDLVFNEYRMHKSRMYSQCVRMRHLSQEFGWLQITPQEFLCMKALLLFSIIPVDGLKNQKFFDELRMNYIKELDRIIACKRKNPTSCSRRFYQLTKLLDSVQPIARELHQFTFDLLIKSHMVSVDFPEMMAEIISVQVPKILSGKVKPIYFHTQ
Sequence of Nucleoli Translocation, AR (gene 367) (P10275 whole entry, looked up): as the sequence (P10275 whole entry, looked up, the tested form may be a part) above

CSc1nc2ccccc2s1
active: [2] 53.6 µM | [3] 35.1 µM
inactive: [1]

CCCOC(=O)c1ccc(N)cc1
inactive: [4]

CCOC(=O)c1cccc(O)c1
inactive: [1] | [2] | [3]

O=S(=O)(O)CO
inactive: [4]

O=C(c1ccccc1)c1ccc(O)cc1
inactive: [1] | [2] | [3] | [5] | [6] | [7]

Oc1cccnc1
inactive: [1] | [2] | [3]

CN(C)C(=S)N(C)C
inactive: [1]
active: [3] 79.5 µM

O=c1cccc(O)[nH]1
inactive: [2] | [3]
active: [1] 9.01 µM

O=[N+]([O-])c1ccc2[nH]c(=S)[nH]c2c1
active: [1] 0.315 µM
inactive: [3]

O=Cc1c2ccccc2c(Cl)c2ccccc12
inactive: [4]

O=C(O)c1cccnc1Nc1cccc(C(F)(F)F)c1
inactive: [8] | [9] | [10] | [11] | [12] | [13]

C/C=C1/C(=O)C[C@H]2[C@@H]3CCC4=CC(=O)CC[C@]4(C)[C@H]3CC[C@]12C
inactive: [14] | [15] | [16] | [17] | [18] | [19] | [8] | [9] | [10] | [11] | [12] | [13]

O=C1NC(=O)c2ccc3c4ccc5c6c(ccc(c7ccc1c2c73)c64)C(=O)NC5=O
inactive: [20] | [21] | [22] | [5] | [6]

CC(=O)OCC(=O)[C@@]1(O)[C@H](C)C[C@H]2[C@@H]3CCC4=CC(=O)C=C[C@]4(C)[C@@]3(F)[C@@H](O)C[C@@]21C
inactive: [14] | [15] | [16] | [17] | [18]

CCC(=O)O[C@]1(C(=O)COC)[C@@H](C)C[C@H]2[C@@H]3CCC4=CC(=O)C=C[C@]4(C)C3(F)[C@@H](O)C[C@@]21C (stereo partly specified)
active: [23] 0.468 µM | [24] 0.0067 µM
inactive: [14] | [15] | [16] | [17] | [18] | [19]
